From PubChem
PrPC surface inh: inhibitors of human cell surface prion protein PrPC, primary screen, cell-based, TR-FRET; Major prion protein (Homo sapiens), P04156; TR-FRET read-out; inhibition, % at 13.8 µM; 370,000 compounds, 0.43% hits; in the data active means inhibition above about 24%; further: 0% = median of the test wells and 100% = reference compound wells
GDH-TPI inh: GDH-TPI coupling enzyme inhibitors, primary screen, artefact control for M. tuberculosis FBA inhibitor project, biochemical, absorbance, full deck. 360,000 compounds, 1.2% hits. inhibition, % at 4.8 µM. GDH-TPI coupled enzyme counterscreen, NADH absorbance. AID 588335, 2011; in the data active means inhibition above about 30%;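 further: 0% = DMSO wells and 100% = wells lacking the enzyme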
Mtb FBA inh: Mtb FBA enzyme inhibitors, primary screen, biochemical, fluorescence, strain H37Rv; Fructose-bisphosphate aldolase (Mycobacterium tuberculosis (strain ATCC 25618 / H37Rv)), …; purified M. tuberculosis FBA, fluorescence read-out; inhibition, % at 1 µM; 360,000 compounds, 2.3% hits; AID 588726, 2011; in the data active means inhibition above about 27%;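 further: 0% = vehicle and 100% = reference inhibitor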
Vc quorum ag: inducers of Vibrio cholerae quorum light production without autoinducers, primary screen, BH1578 luxS cqsA deficient, single point. AID 588436, 2011. V. cholerae BH1578 lux reporter, luminescence, 6 h. 350,000 compounds, 0.16% hits. activation, % at 18.7 µM; in the data active means activation mostly above about 9.7%, no sharp cut-off
3CLpro inhibitor: SARS-CoV 3CLpro protease inhibitors, primary screen, biochemical, quenched FRET; Replicase polyprotein 1ab (Severe acute respiratory syndrome coronavirus), P0C6X7; recombinant SARS-CoV 3CLpro, quenched FRET peptide cleavage; inhibition, % at 6 µM; 290,000 compounds, 0.14% hits; AID 1706, 2009; in the data active means inhibition above about 12%
PrPC confirm: confirmation of inhibitors of cell surface human prion protein, confirmation, cell-based, TR-FRET | shares compounds with PrPC surface inh | cell surface PrPC level | inhibition, % at 13.8 µM | 1,500 compounds, 65% hits | AID 743200, 2013; in the data active means inhibition above about 25%
LD9 tox: cytotoxicity in LD9 cells, cytotoxicity control for cell surface PrPc inhibitor project, cell-based, luminescence, high throughput; shares compounds with PrPC surface inh; luminescence viability; inhibition, % at 13.8 µM; 1,500 compounds, 29% hits; AID 743201, 2013; in the data active means inhibition above about 9.5%
* marks the source's active call; other numbers are inactive results; i = inactive; . = no result given. A selection: hits, their analogues and other compounds. The true share with any hit is near 3.9%.

SMILES	PrPC surface inh	GDH-TPI inh	Mtb FBA inh	Vc quorum ag	3CLpro inhibitor	PrPC confirm	LD9 tox
CCOC(=O)N1CCN(C(=O)COc2ccc3ccccc3c2Br)CC1	50*	3	2	i	0	79*	-2
Cn1cc(C2NC(=O)c3ccccc3N2)c2ccccc21 (centres undefined)	25*	8	13	i	.	20	-4
COC(=O)CSc1nc(C(C)C)nc2ccccc12	121*	5	2	.	3	123*	-4
CC(=O)NCCNC(=O)C1(C)Cc2c(-c3ccc(NC(C)=O)cc3)ccnc2O1 (centres undefined)	-1	-3	9	i	.	.	.
O=C(COc1cccc2c1CCN(Cc1ccccc1)C2=O)N1CCCCC1	29*	1	0	i	-1	18	-3
CC1CCCCN1Cc1c(O)ccc2c(=O)c(-c3nc4ccccc4s3)coc12 (centres undefined)	-5	17	0	-1	7	.	.
CCc1c(C(=O)O)[nH]c2ccc(Br)cc12	76*	-8	4	-1	7	88*	1
CCc1nc2ccccc2c(C(=O)OCC(=O)Nc2cccc(S(=O)(=O)N3CCOCC3)c2)c1C	26*	5	-1	-2	1	12	10*
CCC1CN2CCc3cc(OC)c(OC)cc3C2CC1CC1NCCc2c1[nH]c1ccc(O)cc21 (centres undefined)	87*	-5	0	-6	.	100*	43*
Cc1ccc(-c2c(CC(=O)O)c(C)nc3sc4c(c23)CCCC4)cc1	36*	-1	0	1	3	44*	-4
COc1cccc(C(=O)NCCNc2nc3cc(C)cc(C)c3cc2C#N)c1	-1	.	.	.	.	.	.
O=C(O)C=C1CCN(c2ncc(C(F)(F)F)cc2Cl)CC1	-1	12	0	i	8	.	.
C=CC[n+]1ccc(/C=C2\C=Cc3cc(C)ccc3N2CC)c2ccccc21	.	9	22	i	-4	.	.
c1ccc(-c2cccc(CNc3nc(-c4ccccn4)nnc3-c3ccccc3)c2)cc1	33*	.	.	.	.	36*	25*
N#Cc1c([N+](=O)[O-])cc([N+](=O)[O-])cc1S(=O)(=O)Cc1ccccc1	42*	6	0	-1	.	84*	98*
O=C(NC(Nc1nc2ccc([N+](=O)[O-])cc2s1)(C(F)(F)F)C(F)(F)F)c1cccnc1	42*	21	-5	0	0	52*	59*
CCc1cc(=O)oc2cc(C)cc(OCC(=O)NCC3CCC(C(=O)O)CC3)c12 (centres undefined)	0	0	19	0	-5	.	.
CN(C)C(CNC(=O)c1cc(S(=O)(=O)N(C)Cc2ccccc2)ccc1Cl)c1ccco1 (centres undefined)	4	4	-1	i	.	.	.
NC(=O)C1CCN(C(=O)c2cc(-c3ccccc3Cl)nc3ccccc23)CC1	43*	5	1	-1	.	43*	-5
COc1cc(S(=O)(=O)NC2CCCCC2)c(C)cc1C	4	-2	-2	i	-2	.	.
O=C(Nc1ccncc1)c1cccc(S(=O)(=O)N2CCc3ccccc32)c1	25*	-9	-2	0	.	25*	13*
O=C(Nc1ccc(OC(F)(F)F)cc1)Nc1cccc([N+](=O)[O-])c1	26*	-11	0	0	2	43*	41*
Nc1ncnc2c1ncn2-c1ccccc1Cl	3	5	-2	i	.	.	.
CC1CCN(c2ccc3nnc(CCC(=O)N4CCN(c5ccc(F)cc5)CC4)n3n2)CC1	40*	3	-1	i	5	-6	-3
CCCCCCCCN1C(=O)[C@H](CC(=O)N2CCSCC2)C[C@@]2(C(=O)OC)CCCCC=C12	10	.	.	.	.	.	.
SMILES	PrPC surface inh	GDH-TPI inh	Mtb FBA inh	Vc quorum ag	3CLpro inhibitor	PrPC confirm	LD9 tox
CCn1c(SCc2ccc(C(C)(C)C)cc2)nnc1-c1ccc(C(C)(C)C)cc1	-6	.	.	.	.	.	.
COc1ccc(-c2cc(C(=O)NN=C/C(C)=C/c3ccccc3)[nH]n2)cc1	25*	.	.	.	.	20	-2
O=C(Nc1nccs1)c1ccccc1Br	-7	9	1	0	-2	.	.
COC(=O)c1sc(NC(=S)NNC(=O)c2c(Br)c(C)nn2C)c(C(=O)OC)c1C	132*	53*	-1	-1	2	146*	-3
CCN(C(=O)COC(=O)c1ccccc1Nc1ccccc1)c1c(N)n(Cc2ccccc2)c(=O)[nH]c1=O	33*	8	0	i	.	24	-3
CCOC(OCC)c1cc2ccccc2cn1	-2	1	0	-1	.	.	.
Cc1onc(-c2ccccc2)c1C(=O)Oc1cccnc1	30*	-6	-1	i	-4	1	-7
NC(=O)COC(=O)CSc1cccc2cccc(Cl)c12	39*	7	1	-1	-4	52*	1
CC12CCCCC1(O)[N+](=O)C1=C(CCCC1)N2[O-] (centres undefined)	6	2	-4	i	-5	.	.
Cc1cccc2cc(C(c3nnnn3Cc3ccccc3)N3CCN(c4ccccc4)CC3)c(=O)[nH]c12 (centres undefined)	59*	18	0	i	-3	3	-2
COc1ccc2sc3cccc(NCCN(C)C)c3c(=O)c2c1	-15	.	-10	.	.	.	.
CNC(=O)c1c(NC(=O)CCS(=O)(=O)c2ccc(F)cc2)sc(C)c1C	4	-5	-3	-6	.	.	.
CC(=O)c1ccc(NC(=O)Nc2ccc(Cl)cc2)cc1	28*	-1	-2	2	-1	24	1
O=C(NC1CCCCCCC1)c1cc(COc2ccc3ncccc3c2)on1	28*	-2	2	i	3	19	18*
O=C(OC12CCCN(C1)/C(=C/c1cccc(Cl)c1)C2)C1CCCC1 (centres undefined)	-1	.	.	.	.	.	.
NC(=O)COC(=O)c1ccc2noc(-c3ccccc3)c2c1	37*	13	-1	0	-1	30*	-8
CCCC(=O)Nc1ccc(N2CCN(S(C)(=O)=O)CC2)cc1	-5	2	1	-3	-2	.	.
CCOc1ccc(-c2cc(C(=O)Nc3cc(OC)c(OC)c(OC)c3)[nH]n2)c(C)c1	5	13	3	-5	.	.	.
CCOc1cc(C=O)ccc1OCCn1c([N+](=O)[O-])cnc1C	-9	14	0	0	2	.	.
O=C1NC(=O)C(=Cc2ccccc2[N+](=O)[O-])S1	-15	9	-1	i	.	.	.
